Pf growth 48h: inhibits P. falciparum growth in the first generation, 48 h. P. falciparum luciferase growth in erythrocytes, 48 h. Potency, µM (series often up to 28.7 µM), for inactives: at the top dose activity change, negative = inhibition, hits mostly inhibitors. 310,000 compounds, 5.9% hits; note: potency is the fitted concentration of half-maximal effect; % is set by controls: 0 for no effect and ±100 for the full control effect
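Growth was read as firefly luciferase luminescence after a 48 h, 37 C, 5% CO2 exposure of compounds to reporter-bearing P. falciparum cultures (0.1% parasitemia, 2% hematocrit final) in Albumax-supplemented RPMI 1640.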
Shiga toxin inh: inhibitors of Shiga toxin in Vero cells; Vero cells, Shiga toxin protein synthesis inhibition reporter; inhibition, % at 38.7 µM; 290,000 compounds, 9.2% hits; AID 2315; in the data active = inhibition mostly above about 28%, no sharp cut-off; inactive = mostly below about 43%; note: 0% is about no effect
Cycloheximide cs: affects cycloheximide protein synthesis inhibition readout, counter-screen. 300,000 compounds, 12% hits. max response, %. AID 2314. cell reporter, cycloheximide protein synthesis inhibition counterscreen; in the data active = max response mostly above about 13%, no sharp cut-off; inactive = mostly below about 14%; note: read at 38.3 µM for the half of the compounds with a filed dose; 0% is about no effect
HCV inhibitor: blocks hepatitis C virus; Huh7.5.1 HCVcc-Cre infection, luciferase reporter, 44 h; Potency, µM (highest dose often 41.8 µM), for inactives: top-dose activity change, negative = inhibition, usual class: inhibitors; 340,000 compounds, 3.4% hits; AID 651820; note: potency is the fitted concentration of half-maximal effect; % is set by controls: 0 for no effect and ±100 for the full control effect
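After 44 h co-culture of compound, cells and HCVcc-Cre (~0.5 moi), substrate is added for 15 min at room temperature and luciferase measured over 15 sec. Cells were seeded at 1,000/well and pre-cultured 4 h.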
HCMV inh: human cytomegalovirus inhibition; activity change, negative = inhibition, % at 57.5 µM; HFF cells, HCMV-luciferase reporter, 72 h; stronger effect = lower value; 410,000 compounds, 4.5% hits; AID 1259415; in the data active = activity change below about -60%; inconclusive = no clear call, values can overlap the other calls; inactive = above about -39%; note: % is set by controls: 0 for no effect and ±100 for the full control effect
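Two compound doses tested in HFFs infected with HCMV-luciferase, MOI 1 PFU/cell, 72 h at 37C. Lysate luminescence read with OneGlo; data normalized against buffer-only and 10uM Salinomycin inhibitor controls.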
Pf growth 96h: inhibits malaria parasite growth, 96 h. P. falciparum luciferase reporter growth, 96 h. Potency, µM (titrated, usually from 28.7 µM), for inactives: top-dose activity change, negative = inhibition, most hits filed as inhibitors. 320,000 compounds, 6.9% hits. AID 504834; note: potency is the fitted concentration of half-maximal effect; % is set by controls: 0 for no effect and ±100 for the full control effect
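Two parasite generations (96 h, 37 C, 5% CO2) of compound exposure in infected erythrocytes (0.05% parasitemia, 2% hematocrit). Luciferase-reporter P. falciparum; decreased luminescence indicates inhibited growth, aimed at apicoplast-acting delayed death.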
Active calls of the source: *; ? = inconclusive; nt = no result given. Compounds with a hit are over-represented: about 21% of the library has one in this group of screens. Unless noted, calls come from the whole dose curve; as a rule, active = well fitted inhibition curve with a large enough effect; inconclusive = small, poorly fitted or top-dose-only effect, or another doubt; inactive = no such curve, though single readings can be large or run the other way.

SMILES	Pf growth 48h	Shiga toxin inh	Cycloheximide cs	HCV inhibitor	HCMV inh	Pf growth 96h
CC(=O)Nc1ccc(C2=NNC(=NCC3CCCO3)SC2)cc1 (stereo not drawn)	3%	60	-1	-2%	4	-45%
Cc1ccc(C)c(S(=O)(=O)N2CCN(C(=O)CSc3ccccc3)CC2)c1	15%	-22	0	nt	-1	-11%
COc1ccc(OC2C(=O)N(Cc3ccc(F)cc3)C2c2ccc(OC)c(OC)c2)cc1 (stereo not drawn)	?	-6	-3	-12%	-25	?
COC(=O)C1=C(N)Oc2cc(C)[nH]c(=O)c2C1c1cc(OC)c(OC)c(OC)c1 (stereo not drawn)	10µM*	-5	-4	31%	?	-9%
CN(C(=O)COC(=O)c1c2c(nc3ccccc13)CCCC2)c1c(N)n(Cc2ccccc2)c(=O)[nH]c1=O	13µM*	nt	nt	?	-9	8.3µM*
O=C(Nc1ccc(Cl)cc1)c1ccc2c(=O)n3c(nc2c1)CCCCC3	6%	41*	54*	?	-21	6%
COc1ccc(CC(=O)NCCc2sc(-c3ccc(Cl)cc3)nc2C)cc1OC	nt	nt	nt	nt	-1	nt
CC(=O)Nc1ccc(Oc2nc(-c3ccccn3)nc3ccccc23)cc1	?	54*	58*	?	-102*	12µM*
COc1ccc(CCNC(=O)c2c[nH]c3ccc(F)cc3c2=O)cc1OC	12µM*	nt	-4	-11%	14	0%
C=C(C)Cn1c(=O)c2c(nc3n2CC(C)CN3Cc2ccccc2)n(C)c1=O (stereo not drawn)	?	-13	-4	-5%	-10	?
O=S1(=O)c2ccccc2N(Cc2ccccc2Cl)c2ccccc21	nt	nt	nt	nt	3	nt
Cc1ccc(-c2nnc3sc(CCc4ccccc4)nn23)cc1	?	47*	19*	-1%	-15	65%
Cn1c(NC2CCCCC2)cc(=O)n(C)c1=O	?	-11	-2	4%	11	10µM*
CC(C)(C)NC(=O)c1cc(C(C)(C)C)c(O)c(C(C)(C)C)c1	?	3	-5	21%	-35	9.3µM*
COc1ccc(NC(=O)CO/N=C/C(=O)Nc2ccccc2C)c([N+](=O)[O-])c1	-7%	nt	nt	?	4	48%
Cc1nc(C)c(C(=O)O)s1	-7%	-11	-5	2%	-3	46%
NC(CCC(=O)N[C@@H](CS)C(=O)NCC(=O)O)C(=O)O (stereo partly drawn)	2.1µM*	nt	nt	nt	nt	3µM*
O=C(Nc1cnccn1)c1cccs1	0%	66	19*	2%	78	nt
COc1ccc(/C=N/Nc2nc(-c3ccc(C)cc3)c(NC(C)=O)s2)cc1	2.3µM*	19	21	?	-13	4.7µM*
Cc1ccc2c(c1)cc1c(=O)n(CC(=O)NC(C)CCc3ccccc3)nc(C)n12 (stereo not drawn)	nt	nt	nt	nt	-8	nt
COC(=O)c1cc2oc(C)cc2n1CC(=O)N1CCCc2ccccc21	?	32	14	?	6	6.6µM*
CC(=O)Nc1nc(-c2ccc3c(c2)OCO3)cs1	204%	61*	53*	-25%	70	128%
Cc1cccc(-c2nc3scc(CCNS(=O)(=O)c4ccc5c(c4)OCCO5)n3n2)c1	nt	nt	nt	nt	5	nt
COC(=O)C1=C(C)NC2=C(C(=O)CC(C)(C)C2)C1c1ccsc1 (stereo not drawn)	?	-5	-5	-25%	28	?
COc1ccccc1C(=O)NCCc1nc2ccccc2n1C	1%	-3	8	-9%	7	?
SMILES	Pf growth 48h	Shiga toxin inh	Cycloheximide cs	HCV inhibitor	HCMV inh	Pf growth 96h
CCCCCCN(C(=O)CCCCCN1C(=O)NC(c2ccc(-c3ccccc3)cc2)C(C(=O)OCc2ccccc2)=C1C)C(C(=O)NCCCC)c1ccccn1 (stereo not drawn)	2.9µM*	-5	-3	nt	19	2.3µM*
CC(C)c1nc(SCC(=O)c2c[nH]c3ccccc23)n[nH]1	0%	32	9	-21%	34	?
Cc1cccnc1NC(=S)Nc1ccc(F)cc1F	73%	77*	35*	6%	56	?
COc1cccc(S(=O)(=O)N(C)C[C@@H]2Oc3ncc(Br)cc3C(=O)N([C@H](C)CO)C[C@@H]2C)c1	nt	nt	nt	nt	-10	nt
CCN(CC)CCN(Cc1cc2ccc(C)c(C)c2[nH]c1=O)C(=S)NCc1ccco1	10µM*	7	-2	?	-77*	?
CNCC(=O)Nc1ccc(Cl)c(C(F)(F)F)c1	11%	-13	-5	-9%	-26	11%
CN(CCC1CCOCC1)C(=O)CC1C(=O)NCCN1Cc1c(F)cccc1Cl (stereo not drawn)	-14%	-3	-2	?	18	?
O=C(O)c1ccccc1N/N=C/C1=C(N2CCOCC2)C(=C\c2ccccc2)/CC1	10µM*	59*	15	8%	0	?
CCc1nnc(N/N=C/c2ccc(O)c(OC)c2)n1N	-35%	nt	-2	5%	8	-1%
Cc1onc(-c2ccccc2)c1C(=O)N1CCN(c2ccc([N+](=O)[O-])cc2)CC1	nt	nt	nt	-24%	-27	nt
CCN(c1ccccc1)S(=O)(=O)c1ccc(Oc2ccc(C(C)=O)cc2OC)nc1	?	nt	nt	13µM*	-38	?
Brc1cccc(-c2nc(-c3ccncc3)no2)c1	nt	12	11	-29%	18	-7%
C=CCOc1ccc(/C=C/C(=O)OCC(=O)N(C)CC(=O)Nc2ccc(F)cc2)cc1	?	nt	nt	0%	-6	-1%
O=C(COc1cccc2c1CCN(Cc1ccc(Br)cc1)C2=O)NCc1ccco1	?	65	29*	?	17	?
COc1ccc([C@H]2CC(=O)C=C(c3ccccc3Oc3ccccc3)C2)cc1	10µM*	nt	nt	?	5	?
Nc1ccc(-c2nnn(Cc3ccccc3)n2)cc1	nt	nt	nt	-13%	59	nt
COc1cccc(CN(C(=O)c2cc3ccccc3oc2=O)C2CCS(=O)(=O)C2)c1 (stereo not drawn)	1%	79*	42*	11%	8	6.6µM*
CCc1cccc(C)c1NC(=O)Cn1c(=O)cc(C(F)(F)F)c2c(C)nn(C)c21	nt	nt	nt	nt	5	nt
CCOC(=O)C(=O)/C(C#N)=C/Nc1ccccc1	nt	-11	-1	-4%	0	10%
Cn1c(=O)n(-c2ccc3c(c2)OCO3)c2nc(-c3ccc(Cl)cc3)nc(C(N)=O)c21	nt	nt	nt	nt	-15	nt

Source: PubChem BioAssay (National Center for Advancing Translational Sciences (NCATS))
